Source: PubChem (National Center for Advancing Translational Sciences (NCATS))
Rows were chosen to be rich in hits. Some 11% of all compounds tested hit in one or more screens of this group.
NS1 function inh: inhibitors of influenza NS1 protein function. Potency, µM (doses to about 46.1 µM), for the others: top-dose activity, positive = more growth. 270,000 tested, 0.4% active; calls by dose curve; also: actives are rising curves; nearly all actives have a fitted effect of over 50% in size
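Compounds were scored for reversing the slow growth caused by influenza A NS1 in S. cerevisiae, measured by optical density at 600 nm. Assay medium contained 2% galactose at pH 6.0; NS1-free yeast of the same strain were the positive control.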
Pf growth 48h: P. falciparum growth inhibition at 48 hours (one generation); P. falciparum luciferase growth in erythrocytes, 48 h; Potency, µM (highest dose often 28.7 µM), for the others: at the top dose activity change, negative = inhibition, most hits filed as inhibitors; 310,000 tested, 5.9% active; AID 504832; also: % is scaled to controls: 0 for no effect and ±100 for the full control effect
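Read-out is firefly luciferase luminescence from an integrated reporter in P. falciparum, so falling signal marks reduced parasite growth. Infected erythrocytes were at 2% hematocrit and 0.1% parasitemia (final) in Albumax-supplemented RPMI 1640.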
Pf growth 96h: P. falciparum growth inhibition at 96 hour, primary screen for plastid delayed-death inhibitors | AID 504834 | Potency, µM (titrated, usually from 28.7 µM), for the others: at the top dose activity change, negative = inhibition, usual class: inhibitors | P. falciparum luciferase reporter growth, 96 h | 320,000 tested, 6.9% active; also: % is scaled to controls: 0 for no effect and ±100 for the full control effect
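Readout is luminescence from an integrated firefly luciferase in P. falciparum. Red cells, 2% hematocrit and 0.05% parasitemia final, were cultured with compound through two parasite generations (96 hours) at 37 C, 5% CO2.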
Vaccinia Venus: vaccinia inhibition (Venus reporter) | Vaccinia virus Venus reporter expression, fluorescence | Potency, µM (top dose mostly 36.5 µM), without a hit: at the highest dose activity change, negative = inhibition, actives largely listed as inhibitors | 330,000 tested, 0.46% active; calls by dose curve; tested in A549 cells; also: % is scaled to controls: 0 for no effect and ±100 for the full control effect; nearly all actives have a fitted effect of over 30% in size
HCV inhibitor: inhibitors of hepatitis C virus infection. 340,000 tested, 3.4% active. Potency, µM (highest dose often 41.8 µM), for inactives: at the highest dose activity change, negative = inhibition, most hits filed as inhibitors. Huh7.5.1 HCVcc-Cre infection, luciferase reporter, 44 h. AID 651820; also: % is scaled to controls: 0 for no effect and ±100 for the full control effect
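Infectious HCV cell culture screen: compound-treated cells (1,000/well, pre-plated 4 h) are infected with HCVcc-Cre at roughly 0.5 moi and grown 44 h. Infection is quantified by luciferase signal after 15 min substrate incubation at room temperature.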
VACV mCherry inh: inhibitors of vaccinia virus infection (mCherry reporter signal); Vaccinia virus mCherry reporter infection, fluorescence; Potency, µM (series often up to 36.5 µM), for inactives: at the highest dose activity change, negative = inhibition, most hits filed as inhibitors; 310,000 tested, 0.63% active; calls by dose curve; tested in A549 cells; also: % is scaled to controls: 0 for no effect and ±100 for the full control effect; nearly all actives have a fitted effect of over 35% in size
An asterisk follows results filed as active; i = inactive; ? = inconclusive; . = no result given; ! = not confirmed by another sample; [ ] = remark or other dose. Unless noted, calls follow the shape of the dose curve; as a rule, active = well fitted inhibition curve with a large enough effect; inconclusive = small, poorly fitted or top-dose-only effect, or another doubt; inactive = no such curve, though single readings can be large or run the other way. Potency is read from the fitted curve at half-maximal effect.

SMILES | NS1 function inh | Pf growth 48h | Pf growth 96h | Vaccinia Venus | HCV inhibitor | VACV mCherry inh
COCCNC(=O)c1cc(Sc2nnc(C)s2)nc2ccccc12 | -6% | 4% | -2% | . | . | .
c1ccc(C2CN3CCSC3=N2)cc1 (stereo unspecified) | ? | 2.7µM*! | 1.9µM*! | -6% | 30% | i
CC(=O)Nc1nc2ccccc2n1CCOc1ccccc1 | -11% | ? | 38% | -9% | -4% | -13%
O=C(CSc1nnc(-c2cccc(Br)c2)o1)N1CCOCC1 | 1% | 28% | 6% | ? | 12% | ?
O=C1NC(=O)/C(=C\c2ccc(N3CCOCC3)o2)N1 | . | 7.4µM* | ? | -13% | 11% | -10%
O=C(CC1CC2CCC1C2)Nc1nc(-c2ccccn2)cs1 (stereo unspecified) | 1% | 2.6µM* | 4.7µM* | -14% | ? | -16%
CC(C)(C)OC(=O)N1CCN(c2ccc(NC(=O)Cn3nnc(-c4ccccc4)n3)cc2)CC1 | ? | -4% | . | -23% | 11% | -29%
COc1ccc(S(=O)(=O)Nc2cc3c(C(C)=O)c(C)oc3c3ccccc23)cc1 | 15% | . | ? | ? | 18µM* | -25%
Cc1ccc(C)c(/C=N/NC(=S)NC(C)C)c1 | -8% | ? | 13µM* | -17% | ? | -4%
COC(=O)CNC(=O)c1cccc(-c2ccc(OC)cc2)c1 | -32% | 66% | 2.3µM* | -7% | 6% | i
O=c1[nH]cnc2c1cnn2Cc1ccccc1Cl | 2% | 24% | 19% | . | 8% | .
N=c1ccn(Cc2ccc(Cl)c(Cl)c2)cc1 | -11% | 0.59µM* | -33% | ? | 3.5µM* | .
COCC(=O)Nc1nc2n(n1)C(c1ccccc1)CC(c1ccc(OC)cc1)N2 (stereo unspecified) | -1% | . | . | . | -6% | .
Cc1cc2nc(Cl)c(Cl)nc2cc1C | -2% | -7% | 10% | . | 3% | .
O=[N+]([O-])c1ccccc1CNCCc1c[nH]c2ccccc12 | -3% | 2.9µM* | -29% | -15% | -8% | -5%
CC1CCN(c2ccccc2NC(=S)NC(=O)c2ccc(-c3cccc([N+](=O)[O-])c3)o2)CC1 | 1% | ? | ? | . | ? | .
O=C1CSC(c2cn(-c3ccccc3)nc2-c2cc3ccccc3o2)N1Cc1ccccc1 (stereo unspecified) | 8% | . | 4.1µM* | -11% | ? | -16%
Cc1ccc2c(c1)C1CN(C)CCC1N2C(=O)Nc1ccc(Cl)cc1 (stereo unspecified) | -22% | 10µM* | 10µM* | -14% | -28% | -15%
O=C1NCCN1CCNS(=O)(=O)c1ccc2ccccc2c1 | 7% | 16% | -28% | . | 9% | .
Cc1ccc(COC(=O)CCN=C2NS(=O)(=O)c3ccccc32)cc1 | . | ? | -23% | -6% | 9% | -14%
CCCCCCn1c(=O)c(C(=O)Nc2nc(CC(=O)OCC)cs2)c(O)c2ccccc21 | 4% | 12µM* | -1% | 0%[7.34 µM] | ? | i[7.34 µM]
COc1cc(NC(=O)c2cccc(Br)c2)nc(OC)n1 | -8% | 187% | 2.9µM* | -11% | -22% | i
O=C(CN1C2CCC1CC(O)(c1cccnc1)C2)Nc1ccc2c(c1)OCO2 (stereo unspecified) | 4% | 12% | 8.3µM* | -5% | -3% | -11%
Cc1cc(C(=O)OCC(=O)Nc2ccc(F)cc2F)c(C)n1C1CC1 | . | ? | 60% | . | -19% | .
N#Cc1cnn2c(C(F)(F)F)cc(-c3ccccc3)nc12 | -18% | 10µM* | 236% | . | -11% | .
CCCCNc1nnc(SCC(=O)c2c(N)n(CCC)c(=O)[nH]c2=O)s1 | . | 12µM* | 9.3µM* | . | 4% | .
CC1(C(=O)NS(=O)(=O)c2ccccc2Cl)CCN1C(=O)C1(c2ccc(Cl)cc2)CC1 (stereo unspecified) | . | . | . | 5% | . | 30%
O=C(Nc1cccc2ccccc12)c1ccc(Br)o1 | -11% | 16% | 15µM* | -6% | -15% | -14%
COC(=O)[C@H](Cc1ccccc1)NCCCn1cnc(C(=O)Nc2ccc(C)c(C)c2)n1 | . | . | . | ? | 1%[8.37 µM] | -2%
